Laboratory results: the supplement of paper PMC12645437, “Orthogonal IMiD-Degron Pairs Induce Selective Protein Degradation in Cells” (ACS Chemical Biology, 2025)
In all, about 8,300 sequences were measured (“log2 fold change of degron read counts, EGFP-low vs EGFP+ sorted cells (limma voom), compound-induced degradation”: median about -1.1, highest 2% from about 3.2 on). The list comes from a sample in which the highest values are over-represented; it also holds similar and randomly drawn sequences.

Target: T1, CRBN, Q96SW2
T1 chain: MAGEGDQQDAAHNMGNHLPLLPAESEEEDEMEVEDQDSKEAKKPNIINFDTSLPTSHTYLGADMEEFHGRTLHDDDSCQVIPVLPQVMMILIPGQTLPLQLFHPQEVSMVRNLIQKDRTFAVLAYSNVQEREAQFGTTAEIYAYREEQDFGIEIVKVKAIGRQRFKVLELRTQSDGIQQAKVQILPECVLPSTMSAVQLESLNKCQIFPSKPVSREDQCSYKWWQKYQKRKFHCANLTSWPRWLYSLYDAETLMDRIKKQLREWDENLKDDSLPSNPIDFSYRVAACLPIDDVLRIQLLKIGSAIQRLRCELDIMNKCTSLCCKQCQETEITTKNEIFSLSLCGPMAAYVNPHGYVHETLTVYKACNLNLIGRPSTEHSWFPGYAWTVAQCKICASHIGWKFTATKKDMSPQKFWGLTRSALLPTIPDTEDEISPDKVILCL
Assay: log2 fold change of degron read counts, EGFP-low vs EGFP+ sorted cells (limma voom), compound-induced degradation; higher = more compound-induced degradation of the degron-EGFP fusion; degrons are variants of IKZF1/3 zinc finger 2; compound dose not given here
Conditions: Jurkat, 18 h

[1] = compound: compound 19 (5-tert-butyl-thalidomide)
[2] = compound: compound 22 (5-morpholino-thalidomide)
[3] = compound: compound 33 (diphenyl IMiD analogue)
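Further: pooled lentiviral library of zinc finger degron-EGFP fusions in mCherry-positive Jurkat cells, FACS-sorted after compound exposure, with degron abundance counted by next-generation sequencing.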

B1: 46L_47A_49N_50Q_52G_53F_54R_55C_67L_, Q9UKT9 (peptide)
chain: LACNQCGFRCTQKGNLLRHIKL
log2 fold change of degron read counts [1]: -0.828
log2 fold change of degron read counts [2]: -1.5
log2 fold change of degron read counts [3]: -1.86
log2 fold change of degron read counts (compound: thalidomide): -1.22

B2: 46F_47S_49P_50I_52G_53R_54L_55F_67L_, Q9UKT9 (peptide)
chain: FSCPICGRLFTQKGNLLRHIKL
log2 fold change of degron read counts [1]: -0.866
log2 fold change of degron read counts [2]: -1.05
log2 fold change of degron read counts [3]: 1.44
log2 fold change of degron read counts (compound: thalidomide): -0.361

B3: 46F_47V_49P_50Q_52G_53A_54L_55F_67L_, Q9UKT9 (peptide)
chain: FVCPQCGALFTQKGNLLRHIKL
log2 fold change of degron read counts [1]: -2.37
log2 fold change of degron read counts [2]: -1.48
log2 fold change of degron read counts [3]: -0.389
log2 fold change of degron read counts (compound: thalidomide): -0.926

B4: 46F_47G_49E_50I_52G_53A_54W_55F_67L_, Q9UKT9 (peptide)
chain: FGCEICGAWFTQKGNLLRHIKL
log2 fold change of degron read counts [1]: -0.259
log2 fold change of degron read counts [2]: -1.17
log2 fold change of degron read counts [3]: 0.513
log2 fold change of degron read counts (compound: thalidomide): -0.936

B5: 46F_47L_49P_50Q_52G_53A_54Q_55F_67L_, Q9UKT9 (peptide)
chain: FLCPQCGAQFTQKGNLLRHIKL
log2 fold change of degron read counts [1]: -2.2
log2 fold change of degron read counts [2]: -2.3
log2 fold change of degron read counts [3]: 0.482
log2 fold change of degron read counts (compound: thalidomide): -0.585

B6: 46F_47D_49N_50I_52G_53A_54I_55F_67L_, Q9UKT9 (peptide)
chain: FDCNICGAIFTQKGNLLRHIKL
log2 fold change of degron read counts [1]: -1.43
log2 fold change of degron read counts [2]: -1.22
log2 fold change of degron read counts [3]: -0.173
log2 fold change of degron read counts (compound: thalidomide): 0.319

B7: 46F_47Y_49E_50I_52G_53H_54S_55F_67L_, Q9UKT9 (peptide)
chain: FYCEICGHSFTQKGNLLRHIKL
log2 fold change of degron read counts [1]: -2.01
log2 fold change of degron read counts [2]: -3.04
log2 fold change of degron read counts [3]: -1.92
log2 fold change of degron read counts (compound: thalidomide): -2.8

B8: 46F_47V_49N_50Q_52G_53A_54G_55F_67L_, Q9UKT9 (peptide)
chain: FVCNQCGAGFTQKGNLLRHIKL
log2 fold change of degron read counts [1]: -2.26
log2 fold change of degron read counts [2]: -1.63
log2 fold change of degron read counts [3]: -0.863
log2 fold change of degron read counts (compound: thalidomide): -1.05

B9: 46F_47F_49E_50I_52G_53H_54V_55F_67L_, Q9UKT9 (peptide)
chain: FFCEICGHVFTQKGNLLRHIKL
log2 fold change of degron read counts [1]: -1.37
log2 fold change of degron read counts [2]: -1.97
log2 fold change of degron read counts [3]: -2.03
log2 fold change of degron read counts (compound: thalidomide): -1.87

B10: 46L_47S_49E_50I_52G_53F_54H_55C_67L_, Q9UKT9 (peptide)
chain: LSCEICGFHCTQKGNLLRHIKL
log2 fold change of degron read counts [1]: 0.928
log2 fold change of degron read counts [2]: 0.357
log2 fold change of degron read counts [3]: 0.553
log2 fold change of degron read counts (compound: thalidomide): 0.222

B11: 46L_47I_49E_50I_52G_53F_54H_55C_67L_, Q9UKT9 (peptide)
chain: LICEICGFHCTQKGNLLRHIKL
log2 fold change of degron read counts [1]: -0.287
log2 fold change of degron read counts [2]: 0.622
log2 fold change of degron read counts [3]: 1.12
log2 fold change of degron read counts (compound: thalidomide): 1.6

B12: 46L_47W_49E_50I_52G_53F_54H_55C_67L_, Q9UKT9 (peptide)
chain: LWCEICGFHCTQKGNLLRHIKL
log2 fold change of degron read counts [1]: 2.73
log2 fold change of degron read counts [2]: 3.48
log2 fold change of degron read counts [3]: 2.33
log2 fold change of degron read counts (compound: thalidomide): 1.12

B13: 46L_47Y_49E_50I_52G_53F_54H_55C_67L_, Q9UKT9 (peptide)
chain: LYCEICGFHCTQKGNLLRHIKL
log2 fold change of degron read counts [1]: 3.13
log2 fold change of degron read counts [2]: 3.42
log2 fold change of degron read counts [3]: 2.8
log2 fold change of degron read counts (compound: thalidomide): 1.66

B14: 46L_47A_49E_50I_52G_53F_54H_55C_67L_, Q9UKT9 (peptide)
chain: LACEICGFHCTQKGNLLRHIKL
log2 fold change of degron read counts [1]: 1.51
log2 fold change of degron read counts [2]: 0.415
log2 fold change of degron read counts [3]: 0.86
log2 fold change of degron read counts (compound: thalidomide): -0.0575

B15: 46L_47C_49E_50I_52G_53F_54H_55C_67L_, Q9UKT9 (peptide)
chain: LCCEICGFHCTQKGNLLRHIKL
log2 fold change of degron read counts [1]: 0.332
log2 fold change of degron read counts [2]: -0.174
log2 fold change of degron read counts [3]: 1.51
log2 fold change of degron read counts (compound: thalidomide): 0.845

B16: 46F_47H_49N_50Q_52G_53A_54R_55F_67L_, Q9UKT9 (peptide)
chain: FHCNQCGARFTQKGNLLRHIKL
log2 fold change of degron read counts [1]: -1.49
log2 fold change of degron read counts [2]: -1.78
log2 fold change of degron read counts [3]: -1.81
log2 fold change of degron read counts (compound: thalidomide): -2.18

B17: 46F_47V_49N_50Q_52G_53H_54T_55F_67L_, Q9UKT9 (peptide)
chain: FVCNQCGHTFTQKGNLLRHIKL
log2 fold change of degron read counts [1]: -3.49
log2 fold change of degron read counts [2]: -3.28
log2 fold change of degron read counts [3]: -3.04
log2 fold change of degron read counts (compound: thalidomide): -3.41

B18: 46L_47E_49P_50I_52G_53F_54D_55C_67L_, Q9UKT9 (peptide)
chain: LECPICGFDCTQKGNLLRHIKL
log2 fold change of degron read counts [1]: -2.52
log2 fold change of degron read counts [2]: -2.45
log2 fold change of degron read counts [3]: -1.18
log2 fold change of degron read counts (compound: thalidomide): -0.86

B19: 46L_47Y_49N_50Q_52G_53F_54Y_55C_67L_, Q9UKT9 (peptide)
chain: LYCNQCGFYCTQKGNLLRHIKL
log2 fold change of degron read counts [1]: -0.857
log2 fold change of degron read counts [2]: -0.989
log2 fold change of degron read counts [3]: -0.803
log2 fold change of degron read counts (compound: thalidomide): -0.772

B20: 46F_47V_49P_50I_52G_53A_54V_55F_67L_, Q9UKT9 (peptide)
chain: FVCPICGAVFTQKGNLLRHIKL
log2 fold change of degron read counts [1]: -0.253
log2 fold change of degron read counts [2]: 1.32
log2 fold change of degron read counts [3]: 2.04
log2 fold change of degron read counts (compound: thalidomide): 2.17

B21: 46F_47T_49P_50I_52G_53A_54V_55F_67L_, Q9UKT9 (peptide)
chain: FTCPICGAVFTQKGNLLRHIKL
log2 fold change of degron read counts [1]: 0.104
log2 fold change of degron read counts [2]: 2.31
log2 fold change of degron read counts [3]: 2.43
log2 fold change of degron read counts (compound: thalidomide): 2.95

B22: 46F_47Q_49P_50I_52G_53A_54V_55F_67L_, Q9UKT9 (peptide)
chain: FQCPICGAVFTQKGNLLRHIKL
log2 fold change of degron read counts [1]: 0.109
log2 fold change of degron read counts [2]: 3.16
log2 fold change of degron read counts [3]: 2.7
log2 fold change of degron read counts (compound: thalidomide): 3.67

B23: 46F_47R_49P_50I_52G_53A_54V_55F_67L_, Q9UKT9 (peptide)
chain: FRCPICGAVFTQKGNLLRHIKL
log2 fold change of degron read counts [1]: -1.19
log2 fold change of degron read counts [2]: -0.551
log2 fold change of degron read counts [3]: 1.51
log2 fold change of degron read counts (compound: thalidomide): 1.37

B24: 46F_47E_49P_50I_52G_53A_54V_55F_67L_, Q9UKT9 (peptide)
chain: FECPICGAVFTQKGNLLRHIKL
log2 fold change of degron read counts [1]: 0.283
log2 fold change of degron read counts [2]: -0.0372
log2 fold change of degron read counts [3]: 2.77
log2 fold change of degron read counts (compound: thalidomide): 3.33

B25: 46F_47G_49P_50I_52G_53A_54V_55F_67L_, Q9UKT9 (peptide)
chain: FGCPICGAVFTQKGNLLRHIKL
log2 fold change of degron read counts [1]: 3.56
log2 fold change of degron read counts [2]: 2.54
log2 fold change of degron read counts [3]: 2.82
log2 fold change of degron read counts (compound: thalidomide): 1.23

B26: 46F_47A_49P_50I_52G_53A_54V_55F_67L_, Q9UKT9 (peptide)
chain: FACPICGAVFTQKGNLLRHIKL
log2 fold change of degron read counts [1]: 2.91
log2 fold change of degron read counts [2]: 1.96
log2 fold change of degron read counts [3]: 1.75
log2 fold change of degron read counts (compound: thalidomide): 1.06

B27: 46F_47S_49P_50I_52G_53A_54V_55F_67L_, Q9UKT9 (peptide)
chain: FSCPICGAVFTQKGNLLRHIKL
log2 fold change of degron read counts [1]: 2.16
log2 fold change of degron read counts [2]: 1.75
log2 fold change of degron read counts [3]: 2.72
log2 fold change of degron read counts (compound: thalidomide): 1.48

B28: 46F_47I_49P_50I_52G_53A_54V_55F_67L_, Q9UKT9 (peptide)
chain: FICPICGAVFTQKGNLLRHIKL
log2 fold change of degron read counts [1]: -0.717
log2 fold change of degron read counts [2]: 0.836
log2 fold change of degron read counts [3]: 1.86
log2 fold change of degron read counts (compound: thalidomide): 1.85
